High-throughput results from PubChem BioAssay.
BoNT A protease – BoNT/A light chain protease inhibitors, primary screen, biochemical, flow cytometry, MLPCN library; Botulinum neurotoxin type A light chain protease (Clostridium botulinum A str. ATCC 3502); multiplex microsphere protease substrate cleavage; inhibition, % at 10 µM; 0.17% of 360,000 active; AID 588499, 2011
BoNT F protease – BoNT/F light chain protease inhibitors, primary screen, biochemical, flow cytometry, MLPCN library; Multiplex microsphere protease cleavage assay; inhibition, % at 10 µM; 0.22% of 360,000 active; AID 588497, 2011; Botulinum neurotoxin type F light chain protease (Clostridium botulinum); in the data active means inhibition above about 35%, passing the limit was not always enough; inconclusive means no clear call, values can overlap the other calls
TcdB GH inh – TcdB glycohydrolase inhibitors, primary screen, biochemical, single point, plate reader; TcdB glycohydrolase enzymatic assay; inhibition, % at 9.99 µM; 0.24% of 350,000 active; AID 652162, 2013; in the data active means inhibition above about 10%
Bead autofluor – counter-screen for toxin protease inhibitors: compound fluorescence. fluorescence intensity (concentration not given with the values). compound autofluorescence counterscreen, microsphere flow cytometry; active compounds read high. AID 624483. 3.1% of 360,000 active; in the data active means fluorescence intensity above about 16000; inconclusive means no clear call, values can overlap the other calls
Anthrax LF inh2 – Bacillus anthracis LF protease inhibitors, primary screen, biochemical, multiplex microsphere, MLPCN library; Lethal factor (Bacillus anthracis), P15917; multiplex microsphere protease cleavage assay; inhibition, % at 10 µM; 0.12% of 360,000 active; AID 588501, 2011
Target sequence (P15917 whole entry, looked up): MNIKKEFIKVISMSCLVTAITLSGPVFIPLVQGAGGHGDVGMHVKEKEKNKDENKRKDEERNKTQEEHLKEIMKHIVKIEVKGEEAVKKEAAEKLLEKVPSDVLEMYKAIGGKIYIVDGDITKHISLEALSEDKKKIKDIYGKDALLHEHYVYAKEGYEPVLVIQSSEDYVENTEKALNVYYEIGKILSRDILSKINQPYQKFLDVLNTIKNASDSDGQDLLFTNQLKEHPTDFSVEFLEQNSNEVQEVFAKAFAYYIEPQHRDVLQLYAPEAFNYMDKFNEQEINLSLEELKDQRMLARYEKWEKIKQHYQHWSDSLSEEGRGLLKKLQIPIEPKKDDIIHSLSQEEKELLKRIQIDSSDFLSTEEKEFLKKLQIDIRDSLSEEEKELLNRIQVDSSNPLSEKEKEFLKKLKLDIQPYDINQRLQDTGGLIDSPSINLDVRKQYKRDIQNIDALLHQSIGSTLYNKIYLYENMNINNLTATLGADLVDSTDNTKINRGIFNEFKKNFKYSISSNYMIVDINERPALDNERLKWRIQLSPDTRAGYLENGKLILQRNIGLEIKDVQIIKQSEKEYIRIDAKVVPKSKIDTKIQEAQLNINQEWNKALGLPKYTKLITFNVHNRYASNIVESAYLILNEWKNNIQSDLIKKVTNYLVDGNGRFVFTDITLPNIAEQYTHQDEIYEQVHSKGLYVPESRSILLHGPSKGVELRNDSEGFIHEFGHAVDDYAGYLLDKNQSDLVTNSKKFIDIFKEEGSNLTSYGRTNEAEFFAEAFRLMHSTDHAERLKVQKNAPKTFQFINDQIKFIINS
A number is an active result. Shown is part of a subset that was picked to be rich in hits. Unless noted, no stated cut-off is given here; in the data, active means inhibition above about 30%; inconclusive means no clear call, values can overlap the other calls; inactive means below that.

How did CCn1cc([N+](=O)[O-])c(C(=O)N2CCOCC2)n1 do in these assays?
BoNT A protease: inactive; BoNT F protease: inactive; Bead autofluor: inactive; Anthrax LF inh2: inactive

What do the screens show for `O=C(Nc1cccc2[nH]ncc12)c1ccc(F)cc1`?
BoNT A protease: inconclusive; BoNT F protease: inactive; Bead autofluor: 22322; Anthrax LF inh2: inactive

Results for OC1(c2cccc(C(F)(F)F)c2)CCNCC1 ?
BoNT A protease: inactive; BoNT F protease: inactive; Bead autofluor: 20667; Anthrax LF inh2: inactive

How did CCCNC(=O)C[C@H]1CC[C@@H]2[C@@H](COc3ccc(NC(=O)c4ccc(Cl)cc4)cc3C(=O)N2C)O1 do in these assays?
TcdB GH inh: 13

How did c1ccc(OCCn2cnc3ccccc32)cc1 do in these assays?
BoNT A protease: inconclusive; BoNT F protease: inactive; TcdB GH inh: inactive; Bead autofluor: 17262; Anthrax LF inh2: inactive

What do the screens show for `COc1ccc(-c2nnnn2C(C)C)cc1S(=O)(=O)Nc1ccccc1`?
BoNT A protease: inactive; BoNT F protease: inactive; TcdB GH inh: inactive; Bead autofluor: inactive; Anthrax LF inh2: inactive

How did O=C(C[C@H]1C=C[C@@H](NS(=O)(=O)c2ccc(F)cc2)[C@@H](CO)O1)NCCN1CCCCC1 do in these assays?
TcdB GH inh: inactive

Results for CCc1ccc(N2CSC3=C(C#N)C(c4cccs4)CC(=O)N3C2)cc1 (stereo unspecified) ?
BoNT A protease: inactive; BoNT F protease: inactive; Bead autofluor: 25679; Anthrax LF inh2: inactive

What do the screens show for `C=CCSc1n[nH]c(-c2ccc(OCCC)cc2)n1`?
BoNT A protease: inactive; BoNT F protease: inactive; TcdB GH inh: inactive; Bead autofluor: inactive; Anthrax LF inh2: inactive

Results for Cc1ccc(S(=O)(=O)N2CC[C@@H]3[C@H]2c2cc(-c4cccc(C#N)c4)ccc2N(C)[C@H]3CO)cc1 ?
TcdB GH inh: inactive

Results for COc1ccc(NC(=O)N(C)C[C@H]2OCCCC[C@H](C)Oc3ccc(NS(=O)(=O)c4ccc(F)cc4)cc3C(=O)N([C@@H](C)CO)C[C@H]2C)cc1 ?
TcdB GH inh: inactive

What do the screens show for `Nc1ccc(Sc2ccc(N)cc2)cc1`?
BoNT A protease: inactive; BoNT F protease: inactive; TcdB GH inh: 13; Bead autofluor: inactive; Anthrax LF inh2: inactive

Results for CC(C)C[C@H](NC(=O)N1CCN(c2ccccc2)CC1)C(=O)O ?
BoNT A protease: inactive; BoNT F protease: inactive; TcdB GH inh: inactive; Bead autofluor: inactive; Anthrax LF inh2: inactive

How did Cc1ccc(S(=O)(=O)N(C)C[C@@H]2OCCCC[C@H](C)Oc3ccc(NS(=O)(=O)c4cn(C)cn4)cc3C(=O)N([C@@H](C)CO)C[C@@H]2C)cc1 do in these assays?
TcdB GH inh: inactive

What do the screens show for `COc1cc(C2SCC(=O)Nc3c2c(C)nn3-c2ccccc2)cc(OC)c1OC` (stereo unspecified)?
BoNT A protease: inactive; BoNT F protease: inactive; Bead autofluor: 19341; Anthrax LF inh2: inactive

How did CCOc1ccc(S(=O)(=O)NCCC2=CCCCC2)c2ccccc12 do in these assays?
BoNT A protease: inconclusive; BoNT F protease: inactive; Bead autofluor: 24639; Anthrax LF inh2: inactive

What do the screens show for `O=C(COC(=O)CCc1ccccc1)Nc1ncc(Cl)cc1Cl`?
BoNT A protease: inactive; BoNT F protease: inactive; Bead autofluor: 16931; Anthrax LF inh2: inactive

What do the screens show for `CCc1nnc2sc(-c3cc(-c4ccccc4)nc4ccccc34)nn12`?
BoNT A protease: inactive; BoNT F protease: inactive; Bead autofluor: 19922; Anthrax LF inh2: inactive

How did C[C@H]1CCCCO[C@@H](CN(C)C(=O)CCCN(C)C)[C@@H](C)CN([C@@H](C)CO)C(=O)c2cc(NS(=O)(=O)c3ccc(Cl)cc3)ccc2O1 do in these assays?
TcdB GH inh: inactive

Results for CCCc1nc2sc3ccccc3c(=O)c2c(=O)n1Cc1ccc(OC)cc1 ?
BoNT A protease: inactive; BoNT F protease: inconclusive; TcdB GH inh: inactive; Bead autofluor: inactive; Anthrax LF inh2: inactive

What do the screens show for `CNc1oc(Cc2cccc3ccccc23)nc1C#N`?
BoNT A protease: inactive; BoNT F protease: inactive; Bead autofluor: 17571; Anthrax LF inh2: inactive

How did CC(C)NC(=O)Nc1ccc2c(c1)C(=O)N([C@@H](C)CO)C[C@@H](C)[C@@H](CN(C)Cc1ccccc1)O2 do in these assays?
TcdB GH inh: inactive

What do the screens show for `CCOc1cc(C2C3=C(CCCC3=O)Nc3nc(C(=O)OC)nn32)ccc1OC` (stereo unspecified)?
BoNT A protease: inactive; BoNT F protease: inactive; Bead autofluor: 22585; Anthrax LF inh2: inactive

Results for O=C(CCCNS(=O)(=O)c1cccc2nsnc12)N1CCCCC1 ?
BoNT A protease: inactive; BoNT F protease: inactive; Bead autofluor: inactive; Anthrax LF inh2: inactive

What do the screens show for `NC(=O)CC1NC(=O)c2ccccc21` (stereo unspecified)?
BoNT A protease: inactive; BoNT F protease: inactive; Bead autofluor: 23615; Anthrax LF inh2: inactive

Results for CO[C@H]1CC[C@H]2CCOc3ccc(C#N)cc3C(=O)N(C)C[C@H](OC)[C@@H](C)C(=O)N(C)C[C@H]1O2 ?
TcdB GH inh: inactive

What do the screens show for `O=C(Nc1cccc(Cl)c1)N[C@@H]1CC[C@@H](CCNC(=O)C2CC2)O[C@H]1CO`?
TcdB GH inh: inactive

Results for C[C@@H]1CN([C@H](C)CO)C(=O)c2cc(-c3ccccc3)cnc2O[C@@H]1CN(C)C(=O)NC1CCCC1 ?
TcdB GH inh: inactive

Results for O=C(NCCCN1CCCCC1)c1ccc2c(c1)NC(=O)C(N1CCCCC1)S2 (stereo unspecified) ?
BoNT A protease: inactive; BoNT F protease: inactive; Bead autofluor: inactive; Anthrax LF inh2: inactive

What do the screens show for `C[C@@H]1C=C(C(=O)N2CCCCCCC2)O[C@H](OCc2ccc(CO)cc2)C1`?
TcdB GH inh: inactive

Results for O=C(CC1CC1)N[C@H]1C[C@@H]2O[C@H](CO)CC[C@@H]2O[C@@H]1CCc1ccc(C#Cc2ccccc2)cc1 ?
TcdB GH inh: inactive

What do the screens show for `O=C(CCCc1ccccc1)Nc1ccc(Br)cc1F`?
BoNT A protease: inactive; BoNT F protease: inactive; Bead autofluor: inactive; Anthrax LF inh2: 32.0

What do the screens show for `O=S(=O)(c1ccccc1)N1CC2(C1)[C@@H](c1ccccc1)[C@H](CO)N2CC1CC1`?
TcdB GH inh: inactive

Results for CCc1cc(N2CCOCC2)cc2c1[nH]c1ccccc12 ?
BoNT A protease: inactive; BoNT F protease: inactive; TcdB GH inh: inactive; Bead autofluor: 17063; Anthrax LF inh2: inactive

What do the screens show for `COc1ccc(NC(=O)c2cccnc2Cl)c(S(=O)(=O)N2CCOCC2)c1`?
BoNT A protease: inactive; BoNT F protease: inactive; Bead autofluor: 22564; Anthrax LF inh2: inactive

Results for COc1ccc(C(=O)/C=C/c2cn(CN3CCN(C)CC3)c3ccccc23)cc1 ?
BoNT A protease: inactive; BoNT F protease: inactive; Bead autofluor: 23529; Anthrax LF inh2: inactive

How did NC(=O)COC(=O)CCCc1nc2ccccc2s1 do in these assays?
BoNT A protease: inactive; BoNT F protease: inactive; Bead autofluor: 21657; Anthrax LF inh2: inactive
